Results published in PubChem BioAssay (Tox21).
Where “and” joins values, the source holds several entries; their conditions need not be identical. Equal entries are not always repeated. Records with an inconclusive call do not appear. Calls of active or inactive are those of the source. Unless noted, calls follow the shape of the dose curve; as a rule, active = well fitted curve in the direction sought with a large enough effect in the repeat runs; inconclusive = weak or mixed curves; inactive = no such curve, though single readings can be large; an effect the other way counts as inactive or inconclusive.

Assays:
[1] = qHTS assay to identify small molecule antagonists of the estrogen related receptor (ERR) signaling pathway from Tox21 library - cell viability counter screen (AID 1224834); conditions: ERR reporter cells viability, CellTiter-Fluor, 17.5 h; series mostly up to 92.4 µM; also: nearly all actives have a fitted effect of over 30% in size; also: potency is read from the fitted curve at half-maximal effect
Method in brief: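 In this quantitative HTS format, ERR cells receive compounds in DMSO and are incubated for 17.5 h at 37 C. Live-cell protease activity is then detected with CellTiter-Fluor.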

[2] = target: Luciferin 4-monooxygenase (Photinus pyralis) (UniProt P08659); assay: qHTS assay to identify small molecule inhibitors of firefly luciferase (AID 1224835); also: nearly all actives have a fitted effect of over 25% in size; also: potency is read from the fitted curve at half-maximal effect; conditions: purified P. pyralis luciferase, luminescence inhibition; series mostly up to 115 µM
Luciferin 4-monooxygenase (Photinus pyralis), sequence (P08659 whole entry, looked up): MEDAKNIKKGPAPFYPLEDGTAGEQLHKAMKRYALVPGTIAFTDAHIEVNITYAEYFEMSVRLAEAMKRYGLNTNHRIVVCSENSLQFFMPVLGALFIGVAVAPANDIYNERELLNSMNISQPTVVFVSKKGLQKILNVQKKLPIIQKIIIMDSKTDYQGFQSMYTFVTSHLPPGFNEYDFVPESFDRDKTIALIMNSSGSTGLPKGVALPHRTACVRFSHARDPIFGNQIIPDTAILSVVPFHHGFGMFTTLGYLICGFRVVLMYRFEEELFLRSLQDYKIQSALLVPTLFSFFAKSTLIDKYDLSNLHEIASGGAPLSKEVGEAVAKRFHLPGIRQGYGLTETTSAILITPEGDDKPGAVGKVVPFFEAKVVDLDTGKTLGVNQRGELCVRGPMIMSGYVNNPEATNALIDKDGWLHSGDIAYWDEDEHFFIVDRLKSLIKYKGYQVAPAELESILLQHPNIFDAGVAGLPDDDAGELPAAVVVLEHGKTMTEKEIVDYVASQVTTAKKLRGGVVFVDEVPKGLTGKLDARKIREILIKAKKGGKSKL
Method in brief: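 Biochemical qHTS: compounds run as interplate titrations against purified firefly enzyme, with D-luciferin and ATP each at its KM concentration. Light output recorded by CCD imaging.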

[3] = qHTS assay to identify small molecule antagonists of the constitutive androstane receptor (CAR) signaling pathway - cell viability counter screen (AID 1224837); conditions: HepG2-CYP2B6-hCAR viability, CellTiter-Fluor, 23 h, co-treated with 50 nM CITCO; series mostly up to 92.4 µM; also: nearly all actives have a fitted effect of over 45% in size; also: potency is read from the fitted curve at half-maximal effect
Method in brief: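 In quantitative HTS format, compounds at 15 concentrations were applied to HepG2 cells double-transfected with hCAR and CYP2B6-2.2kb under 50 nM CITCO stimulation; live-cell protease activity was read after 23 hr via CellTiter-Fluor.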

[4] = target: Nuclear receptor subfamily 1 group I member 3 (Homo sapiens) (UniProt Q14994); assay: qHTS assay to identify small molecule antagonists of the constitutive androstane receptor (CAR) signaling pathway (AID 1224838); conditions: HepG2-CYP2B6-hCAR luciferase, CITCO-stimulated, 24 h; series mostly up to 92.4 µM; also: nearly all actives have a fitted effect of over 40% in size; also: potency is read from the fitted curve at half-maximal effect
Nuclear receptor subfamily 1 group I member 3 (Homo sapiens), sequence (Q14994 whole entry, looked up): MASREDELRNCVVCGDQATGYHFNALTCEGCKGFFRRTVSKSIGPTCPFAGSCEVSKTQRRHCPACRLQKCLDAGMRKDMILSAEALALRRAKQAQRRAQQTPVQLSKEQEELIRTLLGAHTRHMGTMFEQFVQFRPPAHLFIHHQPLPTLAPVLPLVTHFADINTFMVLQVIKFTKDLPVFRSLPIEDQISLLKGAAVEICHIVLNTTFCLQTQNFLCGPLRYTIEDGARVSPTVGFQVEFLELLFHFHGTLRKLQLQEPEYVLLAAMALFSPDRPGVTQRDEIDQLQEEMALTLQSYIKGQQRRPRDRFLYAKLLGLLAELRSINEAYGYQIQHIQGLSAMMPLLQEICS
Method in brief: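 CITCO-stimulated (50 nM final) HepG2 cells stably transfected with hCAR and CYP2B6-2.2kb luciferase were exposed to compounds at 15 concentrations for 24 h at 37 C/5% CO2. A luciferase reagent was added and luminescence recorded after 30 min.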

[5] = target: Nuclear receptor subfamily 1 group I member 3 (Homo sapiens) (UniProt Q14994); assay: qHTS assay to identify small molecule agonists of the constitutive androstane receptor (CAR) signaling pathway (AID 1224839); conditions: HepG2 hCAR CYP2B6-luciferase, agonist mode, 24 h; series mostly up to 92.4 µM; also: nearly all actives have a fitted effect of over 15% in size; also: potency is read from the fitted curve at half-maximal effect
Method in brief: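 Compounds tested at 15 concentrations on HepG2 cells stably harbouring hCAR and CYP2B6-2.2kb reporter constructs, co-treated with PK11195 (0.75 uM final), 24 h at 37 C; luminescent reporter signal quantified.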

[6] = qHTS assay to identify small molecule antagonists of the estrogen related receptor signaling pathway with the pleiotropic PPARgamma coactivator (PGC) from Tox21 10K library - cell viability counter screen (AID 1224840; active = well fitted cell-killing curve with a large enough effect in the repeat runs, not every such curve was filed as active; also: nearly all actives have a fitted effect of over 40% in size; also: potency is read from the fitted curve at half-maximal effect); conditions: PGC/ERR reporter cells viability, CellTiter-Fluor, 17.5 h; series mostly up to 92.4 µM
Method in brief: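 Viability counter screen, PGC/ERR cells: 17.5 h compound exposure at 37 C, CellTiter-Fluor fluorescence endpoint.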

[7] = target: Thyrotropin receptor (Homo sapiens) (UniProt P16473); assay: qHTS assay to identify small molecule agonists of the thyroid stimulating hormone receptor (TSHR) signaling pathway (AID 1224843; calls by dose curve; also: nearly all actives have a fitted effect of over 45% in size; also: potency is read from the fitted curve at half-maximal effect); conditions: TSHR-HEK293 cells, cAMP HTRF, agonist mode, 30 min; series mostly up to 92.4 µM
Thyrotropin receptor (Homo sapiens), sequence (P16473 whole entry, looked up): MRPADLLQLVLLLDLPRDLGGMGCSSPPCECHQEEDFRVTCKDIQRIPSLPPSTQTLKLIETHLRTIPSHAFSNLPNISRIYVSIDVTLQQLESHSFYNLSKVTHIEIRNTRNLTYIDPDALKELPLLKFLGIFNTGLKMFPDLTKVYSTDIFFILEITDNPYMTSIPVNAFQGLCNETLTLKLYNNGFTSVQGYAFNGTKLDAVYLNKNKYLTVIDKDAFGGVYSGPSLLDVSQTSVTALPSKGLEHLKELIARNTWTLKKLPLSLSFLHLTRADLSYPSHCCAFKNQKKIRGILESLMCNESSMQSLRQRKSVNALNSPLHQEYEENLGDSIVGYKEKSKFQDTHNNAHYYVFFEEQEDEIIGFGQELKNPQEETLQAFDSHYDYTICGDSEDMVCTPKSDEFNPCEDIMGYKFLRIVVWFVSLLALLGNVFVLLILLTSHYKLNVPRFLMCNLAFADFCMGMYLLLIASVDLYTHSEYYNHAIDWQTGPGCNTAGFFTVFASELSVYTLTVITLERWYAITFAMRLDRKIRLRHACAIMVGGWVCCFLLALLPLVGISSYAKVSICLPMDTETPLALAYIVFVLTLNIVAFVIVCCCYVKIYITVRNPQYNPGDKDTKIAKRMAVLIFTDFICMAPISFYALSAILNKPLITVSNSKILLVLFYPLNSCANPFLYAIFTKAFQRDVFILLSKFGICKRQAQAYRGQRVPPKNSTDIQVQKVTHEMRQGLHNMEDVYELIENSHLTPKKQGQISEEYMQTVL
Method in brief: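 Agonist-mode screen: TSHR HEK293 cells received test chemicals for half an hour at room temperature, then HTRF cAMP detection reagents for one hour prior to fluorescence measurement. Each chemical ran as a 15-concentration series, triplicated.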

[8] = qHTS assay to identify small molecule antagonists of the retinoid acid receptor (RAR) signaling pathway - cell viability counter screen (AID 1159551); conditions: C3RL4 cells viability, ATP luminescence (CellTiter-Glo), 6 h; series mostly up to 92.4 µM; also: nearly all actives have a fitted effect of over 35% in size
Method in brief: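 Viability of C3RL4 cells is quantified from ATP by luminescence after 6 h treatment at 37 C with compounds and 1 uM retinol.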

[9] = qHTS assay to identify small molecule agonists of the estrogen related receptor signaling pathway with the pleiotropic PPARgamma coactivator (PGC) from Tox21 10K library (AID 1224842); conditions: PGC/ERR reporter cell line, luciferase ONE-Glo, 18 h; series mostly up to 92.4 µM; also: nearly all actives have a fitted effect of over 15% in size; also: potency is read from the fitted curve at half-maximal effect
Method in brief: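 PGC/ERR reporter cell line, 2,000 cells per well, incubated 6 h at 37 C before 23 nL compound in DMSO was added. After 18 h at 37 C, One-Glo luminescence read following 30 min at room temperature.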

[10] = qHTS assay to identify small molecule antagonists of the retinoic acid receptor (RAR) signaling pathway (AID 1159552; also: nearly all actives have a fitted effect of over 50% in size; also: potency is read from the fitted curve at half-maximal effect); conditions: C3RL4 RARE luciferase reporter, retinol-stimulated, 6 h; series mostly up to 92.4 µM
Method in brief: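 Test chemicals and DMSO controls were pin-transferred onto C3RL4 cells a day after seeding; retinol (1 uM final) followed at once. Luminescent reporter output was quantified after 6 hr of co-incubation and 30 min with detection reagent.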

[11] = qHTS assay to identify small molecule agonists of the retinoic acid receptor (RAR) signaling pathway (AID 1159553); conditions: C3RL4 RARE luciferase reporter, agonist, 6 h; series mostly up to 73.3 µM
Method in brief: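 Compounds dissolved in DMSO were pinned onto C3RL4 cells seeded the previous day, and plates were held 6 hr at 37 C. RARE-driven luciferase output was then read by luminescence.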

[12] = qHTS assay to identify small molecule agonists of the constitutive androstane receptor (CAR) signaling pathway - cell viability counter screen (AID 1224836); conditions: HepG2-CYP2B6-hCAR viability, CellTiter-Fluor, 23 h, PK11195 added to every well; series mostly up to 92.4 µM; also: nearly all actives have a fitted effect of over 45% in size; also: potency is read from the fitted curve at half-maximal effect
Method in brief: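 23 h treatment, 37 C, 5% CO2. Cell line: HepG2 stably expressing hCAR with a CYP2B6-2.2kb construct. Co-treatment: PK11195, 0.75 uM final. Read-out: CellTiter-Fluor fluorescence intensity.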

[13] = qHTS assay to identify small molecule antagonists of the estrogen related receptor signaling pathway with the pleiotropic PPARgamma coactivator (PGC) from Tox21 10K library (AID 1224841; call rule not given here; also: actives are mostly falling curves and most rising ones were filed inactive; nearly all actives have a fitted effect of over 50% in size; also: potency is read from the fitted curve at half-maximal effect); conditions: PGC/ERR reporter cell line, ONE-Glo luciferase, 18 h; series mostly up to 92.4 µM
Method in brief: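 In the PGC/ERR line, DMSO solutions of test chemicals are pin-delivered to 2,000 cells/well six hours after dispensing. Following eighteen hours' incubation, One-Glo reagent is added and luminescence recorded.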

[14] = qHTS assay to identify small molecule antagonists of the estrogen related receptor (ERR) signaling pathway - cell viability counter screen (AID 1224818); conditions: ERR reporter cell line viability counter screen; series mostly up to 92.2 µM
Method in brief: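 Cytotoxicity check run alongside the ERR antagonist screen: cells exposed to test compounds 17.5 h at 37 C, viability taken as CellTiter-Fluor fluorescence intensity.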

[15] = qHTS assay to identify small molecule antagonists of the estrogen related receptor (ERR) signaling pathway (AID 1224819;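 also: luminescence from an ERR-driven luciferase reporter measured with One-Glo reagent; nearly all actives have a fitted effect of over 50% in size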); conditions: ERR reporter cell line, luciferase inhibition; series mostly up to 92.2 µM
Method in brief: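 ERR reporter cells were plated at 2,000 cells/well and left 6 h at 37 C/5% CO2 before pin-tool transfer of compounds in DMSO. After 18 h at 37 C, One-Glo was added and luminescence was read 30 min later at room temperature.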

[16] = qHTS assay to identify small molecule agonists of the estrogen related receptor (ERR) signaling pathway (AID 1224820); conditions: ERR reporter cell line, luciferase agonist mode; series mostly up to 92.2 µM
Method in brief: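 An ERR cell line provided by NTP was seeded at 2,000 cells per well and allowed to settle for 6 h before compounds in DMSO were added. After 18 h at 37 C, luciferase activity was measured by One-Glo luminescence.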

[17] = system: estrogen-related receptor alpha (ERRalpha) with PGC-1alpha coactivator, human; assay: qHTS assay to identify small molecule antagonists of the estrogen related receptor signaling pathway with the pleiotropic PPARgamma coactivator (PGC) (AID 1224821; calls by dose curve;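 also: lower luminescence signal means antagonism of PGC/ERR signalling; nearly all actives have a fitted effect of over 50% in size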); conditions: ERR/PGC reporter cell line, luciferase, antagonist mode; series mostly up to 92.2 µM
Method in brief: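 A PGC/ERR cell line supplied by NTP is seeded, allowed 6 h at 37 C, and treated with test compounds in DMSO for 18 h. Signal is then measured as luciferase luminescence using One-Glo.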

[18] = qHTS assay to identify small molecule agonists of the estrogen related receptor signaling pathway with the pleiotropic PPARgamma coactivator (PGC) (AID 1224823); conditions: ERR/PGC reporter cell line, luciferase agonist mode; series mostly up to 92.2 µM
Method in brief: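 Compounds dissolved in DMSO are added by pin tool to PGC/ERR cells that have settled for 6 h, and incubation continues 18 h at 37 C. Reporter output is measured as One-Glo luminescence.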

Measured: Potency

O=CC(Br)(Br)Br
active: [1] 24.3 µM | [2] 17.8 µM | [3] 27.2 µM | [4] 30.5 µM | [6] 15.3 µM | [7] 30.5 µM
inactive: [5]

CC(C)CCCCCCCOP(=O)(Oc1ccccc1)Oc1ccccc1
active: [5] 27.4 µM | [7] 24.5 µM
inactive: [8] | [1] | [2] | [3] | [6] | [9]

Cc1cc(SCc2sc(-c3ccc(C(F)(F)F)c(F)c3)nc2C)ccc1OCC(=O)O
active: [2] 44.8 µM
inactive: [10] | [11] | [12] | [3] | [4] | [5] | [6] | [13] | [9]

CC1(c2ccc(Oc3ccccc3)cc2)OC(=O)N(Nc2ccccc2)C1=O (centres undefined)
inactive: [2] | [4] | [9]
active: [10] 27.5 µM | [1] 27.5 µM | [13] 4.89 µM

C=CC(=O)OCCCCOC(=O)C=C
inactive: [2] | [5] | [13]
active: [1] 54.5 µM | [3] 61.1 µM | [6] 48.6 µM | [9] 21.7 µM

CCN(CC)c1c([N+](=O)[O-])cc(C(F)(F)F)c(N)c1[N+](=O)[O-]
active: [5] 48.6 µM | [7] 13.7 µM
inactive: [8] | [2] | [3] | [4]

C[C@H]1O[C@@H](O[C@H]2[C@@H](O)C[C@H](O[C@H]3[C@@H](O)C[C@H](O[C@H]4CC[C@@]5(C)[C@H](CC[C@@H]6[C@@H]5CC[C@]5(C)[C@@H](C7=CC(=O)OC7)CC[C@]65O)C4)O[C@@H]3C)O[C@@H]2C)C[C@H](O)[C@@H]1O
inactive: [8] | [2] | [5] | [9] | [7]
active: [1] 43.5 nM and 75 nM | [12] 97.5 nM | [4] 77.4 nM and 422 nM | [13] 97.5 nM and 168 nM

CN(C)C(=S)S
active: [1] 9.89 µM and 3.83 µM and 13.7 µM | [12] 19.7 µM and 6.81 µM and 27.3 µM | [3] 27.9 µM and 7.64 µM and 27.3 µM | [6] 2.15 µM and 12.2 µM

Oc1cc(Cl)c(Cl)c(Cl)c1
inactive: [8] | [2] | [5] | [9] | [7]
active: [13] 36.6 µM

C[C@]12CC[C@H](O)C[C@H]1CC[C@@H]1[C@@H]2C[C@@H](O)[C@]2(C)[C@@H](C3=CC(=O)OC3)CC[C@]12O
inactive: [8] | [2] | [5] | [9] | [7]
active: [1] 0.77 µM | [13] 3.86 µM

CCC(C)c1cc([N+](=O)[O-])cc([N+](=O)[O-])c1OC(=O)C=C(C)C (centres undefined)
active: [1] 27.3 µM | [3] 61.1 µM | [6] 30.6 µM
inactive: [2]

O=C(CCCN1CCC2(CC1)C(=O)NCN2c1ccccc1)c1ccc(F)cc1
active: [12] 5960 nM | [3] 3.35 µM
not listed: [4] | [8] | [10]
inactive: all other assays above
